# Source: the supplement of paper PMC8728848
# Only a selection was taken, and the strongest signals are over-represented in it overall.
# B1: KCR (Mus musculus), P70194 (protein)
# chain: MKEAELNRDMARYCTDNQCVSLQPQGLGPKSAALMAPRTLRHVQVILALMVVTVIFSLLALFVVASQPWRPEWNKEPPSLLLRGSNNSGHDNHSQFVRETEMQVAIQRLRDYEENSSSCHKEVQILKYQMDNVSSLVQLLGSHLEDVNADILQTKDVLKESGALALETQALRSSLEVASADIHSLRGDLEKANAMTSQTRGLLKSSTENTSAELHVLGRGLEEAQSEIQALRGSLQSANDLSSQTQGFLQHSMDNISAQIQTVRDGMERAGEKMNSLKKELETLTAQTQKANGHLEQTDAQIQGLKAELKSTSSLNSRIEVVNGQMKDASRELQTLRRDLSDVSALKSNVQMLQSNLQRAKTEMQTLKADLQATKALTAKIQGEQNRLGALQEAVAAQKQEQKTQNQVLQLIAQNWKYFNGNFYYFSRDKKPWREAEKFCTSQGAHLASVTSQEEQAFLVQTTSSGDHWIGLTDQGTEGIWRWVDGTPFNNAQSKGFWGKNQPDNWRHRNGEREDCVHVRQQWNDMACGSSYPWVCKKSTGWSAARVG
# Legend:
# Assay in all cases: glycan array binding signal (z-score within array); higher = stronger binding
# Settings in all cases: glycan notation: IUPAC condensed, linker removed
# Fuc(a1-2)Gal(b1-3)GalNAc = target: Fuc(a1-2)Gal(b1-3)GalNAc
# In short: (§1)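 From the Consortium for Functional Glycomics database, 3228 arrays were curated, keeping only those whose protein sequence was available. Binding is given as a within-array Z-score averaged across arrays sharing a protein sequence and across linkers. Negative Z-scores can be read as non-binding.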
# [1] = target: Fuc(a1-2)Gal(b1-3)GalNAc(b1-4)[Neu5Ac(a2-3)]Gal(b1-4)Glc
# In short: as §1
# [2] = target: Fuc(a1-2)Gal(b1-4)GlcNAc(b1-3)Gal(b1-4)GlcNAc
# In short: as §1
# [3] = target: Fuc(a1-2)Gal6S(b1-4)GlcNAc
# In short: as §1
# [4] = target: Fuc(a1-3)[Gal(b1-4)]GlcNAc(b1-4)Gal(b1-4)[Fuc(a1-3)]GlcNAc(b1-4)Gal(b1-4)[Fuc(a1-3)]GlcNAc
# In short: as §1
# [5] = target: Fuc(a1-3)[Gal(b1-4)]GlcNAc6S
# In short: as §1
# [6] = target: Fuc(a1-3)[GalNAc(b1-4)]Gal(b1-4)GlcNAc
# In short: as §1
# [7] = target: Gal(a1-3)Gal(b1-4)[Fuc(a1-3)]GalNAc
# In short: as §1
# Gal3S(b1-4)GlcNAc6S = target: Gal3S(b1-4)GlcNAc6S
# In short: as §1
# Gal6S(b1-4)Glc6S = target: Gal6S(b1-4)Glc6S
# In short: as §1
# Gal6S(b1-4)GlcNAc = target: Gal6S(b1-4)GlcNAc
# In short: as §1
# Glc(b1-6)Glc = target: Glc(b1-6)Glc
# In short: as §1
# [8] = target: GlcNAc(a1-6)Gal(b1-4)GlcNAc
# In short: as §1
# [9] = target: GlcNAc(b1-3)Gal(b1-4)GlcNAc(b1-3)Gal(b1-4)GlcNAc
# In short: as §1
# [10] = target: GlcNAc(b1-3)[GlcNAc(b1-6)]GlcNAc
# In short: as §1
# [11] = target: GlcNAc(b1-4)Gal(b1-4)GlcNAc
# In short: as §1
# [12] = target: GlcNAc(b1-4)[GlcNAc(b1-6)]GalNAc
# In short: as §1
# Kdn(a2-3)Gal(b1-4)GlcNAc = target: Kdn(a2-3)Gal(b1-4)GlcNAc
# In short: as §1
# [13] = target: Man(a1-2)Man(a1-2)Man(a1-3)[Man(a1-2)Man(a1-6)[Man(a1-3)]Man(a1-6)]Man(b1-4)GlcNAc(b1-4)GlcNAc
# In short: as §1
# [14] = target: Neu5Ac(a2-3)Gal(b1-3)GlcNAc
# In short: as §1
# [15] = target: Neu5Ac(a2-3)Gal(b1-4)[Fuc(a1-3)]GlcNAc(b1-3)Gal(b1-4)GlcNAc
# In short: as §1
# [16] = target: Neu5Ac(a2-8)Neu5Ac(a2-8)Neu5Ac(a2-3)[GalNAc(b1-4)]Gal(b1-4)Glc
# In short: as §1
# [17] = target: Neu5Gc(a2-3)Gal(b1-4)GlcNAc
# In short: as §1
binder,measurement,setting,value
B1,glycan array binding signal (z-score),Fuc(a1-2)Gal(b1-3)GalNAc,-0.72
same,glycan array binding signal (z-score),[1],-0.426
same,glycan array binding signal (z-score),[2],-0.635
same,glycan array binding signal (z-score),[3],0.367
same,glycan array binding signal (z-score),[4],4.39
same,glycan array binding signal (z-score),[5],3.94
same,glycan array binding signal (z-score),[6],3.06
same,glycan array binding signal (z-score),[7],0.117
same,glycan array binding signal (z-score),Gal3S(b1-4)GlcNAc6S,0.95
same,glycan array binding signal (z-score),Gal6S(b1-4)Glc6S,2.48
same,glycan array binding signal (z-score),Gal6S(b1-4)GlcNAc,0.769
same,glycan array binding signal (z-score),Glc(b1-6)Glc,-0.566
same,glycan array binding signal (z-score),[8],2.47
same,glycan array binding signal (z-score),[9],-0.465
same,glycan array binding signal (z-score),[10],-0.721
same,glycan array binding signal (z-score),[11],-0.82
same,glycan array binding signal (z-score),[12],-0.917
same,glycan array binding signal (z-score),Kdn(a2-3)Gal(b1-4)GlcNAc,-0.623
same,glycan array binding signal (z-score),[13],-0.336
same,glycan array binding signal (z-score),[14],-0.592
same,glycan array binding signal (z-score),[15],0.119
same,glycan array binding signal (z-score),[16],0.254
same,glycan array binding signal (z-score),[17],-0.288
